According to PubChem BioAssay (Tox21):
Inconclusive results are not listed. A call without a number means that no potency is given here. Values without a mark were called inactive. Calls of active or inactive are those of the source. The call rests on the fitted dose curve; in most records, active means well fitted activation curve with a large enough effect in the repeat runs; inconclusive means weak or mixed curves; inactive means no such curve, though single readings can be large or run the other way.

Target: Aryl hydrocarbon receptor (Homo sapiens) (UniProt P35869)
Assay: qHTS assay to identify small molecule that activate the aryl hydrocarbon receptor (AhR) signaling pathway (AID 743085); further: nearly all actives have a fitted effect of over 15% in size;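 on activation: HG2L7.5c1 human HepG2 liver cells with stably integrated DRE-driven firefly reporter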
Settings: HepG2 AhR-luc (HG2L7.5c1), luciferase, 24 h; series mostly up to 70.3 µM
From the text: U.S. Tox21 Program National Center for Advancing Translational Sciences [NCATS] NIH Chemical Genomics Center [NCGC] U.S. Environmental Protection Agency [EPA] National Institutes of Environmental Health Sciences [NIEHS] National Toxicology Program [NTP] U.S. Food and Drug Administration [FDA] Tox21 Assay overview: The Aryl hydrocarbon Receptor (AhR), a member of the family of basic helix-loop-helix transcription factors, is crucial to adaptive responses to environmental changes. AhR mediates cellular responses to environmental pollutants such as aromatic hydrocarbons through induction of phase I and II enzymes but also interacts with other nuclear receptor signaling pathways. A cell based HepG2-AhR-luc assay (HG2L7.5c1 cell line, developed by Dr. Michael S. Denison, University of California at Davis, was used to assess the activation of AhR. HepG2 (human hepatocellular carcinoma) cells were stably transfected with an Ah receptor-responsive firefly luciferase reporter gene plasmid containing 20 dioxin responsive elements and luciferase reporter gene. Increased luciferase activity can be used to identify the compounds that induce AhR activation.
Tox21 Assay Protocol Summary: 4000 cells in 5 uL/well were dispensed into white wall/solid bottom 1536-well plates using a Multidrop Combi (Thermo Fisher Scientific Inc., Waltham, MA) dispenser. After the assay plates were incubated at 37C for 5 h, 23 nL of compound or DMSO vehicle was transferred to the assay plates by a pintool station (Kalypsys, San Diego, CA). The plates were incubated at 37C for 24 hr. After 1 ul/well of CellTiter-Fluor reagent (Promega, Madison, WI) was added into the assay plates using a Flying Reagent Dispenser (FRD) (Aurora Discovery, CA), the assay plates were incubated at 37C for 30 min. The fluorescence intensity in the plates was measured using a ViewLux plate reader (PerkinElmer, Shelton, CT), followed by the addition of 4 uL of ONE-Glo Luciferase Assay reagent (Promega) using an FRD (Aurora Discovery). After the assay plates were incubated at room temperature for 30 min, luminescence intensity was measured using a ViewLux plate reader (Perkin Elmer).
Potency means the concentration at half of the fitted maximal effect.

Aryl hydrocarbon receptor (Homo sapiens), sequence (P35869 whole entry, looked up): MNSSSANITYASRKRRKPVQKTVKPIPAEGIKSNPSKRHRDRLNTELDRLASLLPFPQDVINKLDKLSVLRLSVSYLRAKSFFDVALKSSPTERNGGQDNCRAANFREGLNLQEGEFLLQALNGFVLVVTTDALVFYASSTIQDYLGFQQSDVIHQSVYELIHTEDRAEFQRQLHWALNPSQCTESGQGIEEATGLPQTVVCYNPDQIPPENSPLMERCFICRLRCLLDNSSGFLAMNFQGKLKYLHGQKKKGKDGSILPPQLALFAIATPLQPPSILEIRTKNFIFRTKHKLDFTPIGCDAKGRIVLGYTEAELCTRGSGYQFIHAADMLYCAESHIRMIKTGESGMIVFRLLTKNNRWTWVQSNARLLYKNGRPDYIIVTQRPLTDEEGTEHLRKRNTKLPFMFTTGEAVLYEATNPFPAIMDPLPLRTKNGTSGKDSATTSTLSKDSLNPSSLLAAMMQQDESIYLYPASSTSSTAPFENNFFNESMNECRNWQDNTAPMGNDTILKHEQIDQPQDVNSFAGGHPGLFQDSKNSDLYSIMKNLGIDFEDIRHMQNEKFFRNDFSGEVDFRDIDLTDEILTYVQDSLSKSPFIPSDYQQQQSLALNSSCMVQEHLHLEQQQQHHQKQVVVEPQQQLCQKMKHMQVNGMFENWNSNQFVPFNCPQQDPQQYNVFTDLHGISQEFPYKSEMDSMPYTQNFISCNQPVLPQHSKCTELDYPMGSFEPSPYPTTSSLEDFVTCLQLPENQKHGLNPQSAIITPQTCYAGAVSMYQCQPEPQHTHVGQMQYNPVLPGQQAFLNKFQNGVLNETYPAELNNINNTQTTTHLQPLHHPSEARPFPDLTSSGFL

SMILES	Potency	activation
CN1CCN(CC(=O)N2c3ccccc3C(=O)Nc3cccnc32)CC1	inactive	–
C=CC(OCC)OCC	60.4 µM (active)	–
C=C(C)C(=O)OCCN(CC)CC	inactive	–
Cc1ccc2c(c1)OCC(=O)CO2	inactive	–
BrCCCCCBr	inactive	–
CNS(=O)(=O)CCc1ccc2[nH]cc(C3CCN(C)CC3)c2c1	inactive	–
Nc1nnc(-c2cccc(Cl)c2Cl)c(N)n1	inactive	–
CCCCCCCCC1CCC(=O)O1 (stereo not given)	inactive	–
CCCCCCCC/C=C\CCCCCCCC(=O)OCCCC	inactive	–
CC(C)OC(=O)CCCCC(=O)OC(C)C	54.6 µM (active)	–
CC(N)C(=O)OC(C)(C)Cc1ccc(Cl)cc1 (stereo not given)	inactive	–
CCNC(=O)C1CC(C)CCC1C(C)C (stereo not given)	inactive	–
CCCC/C=C/C=C\C=O	inactive	–
CCCCCCOC(=O)CC	inactive	–
CCOCCOCCOCC	inactive	–
Cc1ccsc1/C=C/C1=NCCCN1C	inactive	–
C[Si](C)=O	–	-0.45% [at 8.47 µM]
Cc1nc2n(c(=O)c1CCN1CCC(c3noc4cc(F)ccc34)CC1)CCC[C@H]2O	inactive	–
CN(CCOc1ccc(NS(C)(=O)=O)cc1)CCc1ccc(NS(C)(=O)=O)cc1	inactive	–
O=C(O)Cc1cn(-c2ccccc2)nc1-c1ccc(Cl)cc1	inactive	–

SMILES	Potency	activation
CC(COC(C)(C)C)OCCCO (stereo not given)	inactive	–
O=C(O)C(=O)Cc1ccccc1	inactive	–
N[C@@H](COP(=O)(O)O)C(=O)O	inactive	–
O=C(CCN1CCN(CCO)CC1)N1c2ccccc2Sc2ccc(C(F)(F)F)cc21	inactive	–
CC1(C)S[C@@H]2[C@H](N=CN3CCCCCC3)C(=O)N2[C@H]1C(=O)O	inactive	–
CCOc1cc([N+](=O)[O-])c(OCC)cc1N1CCOCC1	inactive	–
CC(=O)/C=C/C1C(C)=CCC(C)C1(C)C (stereo not given)	inactive	–
COc1ccc(C2CNC(=O)C2)cc1OC1CCCC1 (stereo not given)	inactive	–
CCOC(=O)[C@H](CCc1ccccc1)N[C@@H](C)C(=O)N1C(=O)N(C)C[C@H]1C(=O)O	inactive	–
CCCCOCCOC(=O)COc1nc(Cl)c(Cl)cc1Cl	inactive	–
Cc1ccc(C=O)cc1C	inactive	–
O=S(=O)(O)CCN1CCN(CCO)CC1	inactive	–
CCCCCCCCSCC	inactive	–
CC(S)C(=O)NCC(=O)O (stereo not given)	inactive	–
NS(=O)(=O)c1ccc(NC(=O)CCC(=O)O)cc1	inactive	–
CCO[Si](CCCS)(OCC)OCC	inactive	–
COCCOCCOCCOCCO	inactive	–
CCCCCCCCC(=O)Cl	inactive	–
O=C(O)Cc1ccc(Cl)cc1Cl	inactive	–
ClCCCl	inactive	–
